Structures are written as SMILES. Calls of active or inactive are those of the source.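 Rule for the calls, unless noted: active = visually confirmed hit in the image check and inhibition above 20%; inconclusive = visually confirmed hit but inhibition not above 20%; inactive = no visual hit in the image check.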

Tested on in one experiment: not listed separately
Put plainly: inhibitors of E-selectin induction by TNFa, primary screen, imaging, HUVEC, immunofluorescence, MLSMR starter and 10KST1 sets (AID 487).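 For inhibition: signal is fraction of cell area covered by stained E-selectin grains.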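 For nuclei count: 100% = median nuclei count of all wells on the same plate.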 As to conditions: HUVEC TNFalpha-induced E-selectin immunofluorescence imaging, at 2 µM; inhibition: stronger effect = higher value; nuclei count: measured here: cell number, toxicity.
In the case of `CCOC(=O)Cn1ncc(-c2ccccc2)c1N`, the nuclei count is 96.2% and the inhibition was -51.5% (inactive).

`O=C(NCC(c1cccnc1)N1CCN(c2ccc(F)cc2)CC1)OCc1ccccc1` (stereo not given): the nuclei count is 126% and the inhibition is -34.3% (inactive).

Regarding `O=C(c1ccc(Cl)cc1)N1CCCOC1`, the inhibition was -84.3% (inactive) and the nuclei count is 111%.

With `Cc1ccc(S(=O)(=O)C2(C(=O)Nc3cccnc3)CC2)cc1`, the nuclei count is 98.8% and the inhibition is -126% (inactive).

With `Cc1[nH]nc(N=CC2=C(O)CC(C)(C)CC2=O)c1-c1ccc(Cl)cc1`, the inhibition is -27.4% (inactive) and the nuclei count worked out at 128%.

`CC(C)(C)c1ccc2c(c1)OCC(C(=O)O)O2` (stereo not given): the nuclei count was found to be 90.7% and the inhibition was 14.6% (inactive).

As for `Cn1c(=O)[nH]c(=O)c2c1nc(NCCCn1ccnc1)n2Cc1ccccc1`, the nuclei count is 119% and the inhibition is -46.4% (inactive).

Take `CCOC(=O)C(NC(=O)CC)(Nc1ccc(S(=O)(=O)Nc2onc(C)c2C)cc1)C(F)(F)F` (stereo not given): the nuclei count amounted to 104% and the inhibition was -27.3% (inactive).

Turning to `CCOc1ccc(S(=O)(=O)Nc2ccc(Cl)cn2)c(C)c1C`, the nuclei count came to 101% and the inhibition is -43.3% (inactive).

Consider `O=C(OCC#CCSc1nnc(-c2ccncc2)o1)c1cccs1`, for which the inhibition is -19.4% (inactive) and the nuclei count is 102%.

`O=P(O)(O)C(O)C(F)(F)C(F)(F)C(F)(F)C(F)F` (stereo not given): the inhibition is 12.7% (inactive) and the nuclei count was 127%.

Take `COc1ccc(-c2nnc(SCC(=O)Nc3cc(C)on3)n2C)cc1OC`: the nuclei count amounted to 108% and the inhibition is -12.1% (inactive).

Turning to `Cc1c(C#N)c(N)c(C(=O)c2ccccc2)n1Cc1ccccc1`, the inhibition is -38% (inactive) and the nuclei count came to 117%.

With `CCC(C)NCC(O)COCc1ccc(Cl)cc1` (stereo not given), the inhibition was -9.3% (inactive) and the nuclei count is 86.6%.

With `CC(=O)N1CCc2cc(S(=O)(=O)CCC(=O)Nc3cccc(F)c3)ccc21`, the inhibition was -19.8% (inactive) and the nuclei count was determined as 112%.

As for `O=c1c2[nH]c3cccc(Cl)c3c2ncn1CCN1CCCCC1`, the nuclei count is 106% and the inhibition is -0.5% (inactive).

As for `O=C(Nc1cccc2ccccc12)c1ccc(Br)o1`, the inhibition was 18.2% (inactive) and the nuclei count was found to be 94.7%.

For the compound `CN(C)S(=O)(=O)c1ccc(C(=O)N2CCCC2c2nc3ccccc3s2)cc1` (stereo not given), the inhibition is -82.5% (inactive) and the nuclei count stood at 102%.

Consider `CSc1ccccc1NC(=O)C1CCCO1` (stereo not given), for which the inhibition is -73% (inactive) and the nuclei count came to 117%.

With `C=CCn1c(=O)c2ccccc2n2c(SC(C)C(=O)Nc3nc(-c4ccccc4)cs3)nnc12` (stereo not given), the nuclei count is 107% and the inhibition is -26% (inactive).

Consider `CC1Cc2ccccc2N1C(=O)CSc1nc2ccccc2n1CC(=O)N1CCOCC1` (stereo not given), for which the inhibition was -68.5% (inactive) and the nuclei count came to 110%.

With `COc1ccccc1C(=O)NC(C)C(c1cccs1)N1CCN(C)CC1` (stereo not given), the nuclei count was determined as 114% and the inhibition is -38.9% (inactive).

`CCn1cc(C(=O)NCCCOC)c(=O)c2cc(S(=O)(=O)N(C)C)ccc21`: the inhibition is -42.6% (inactive) and the nuclei count worked out at 112%.

As to `Cc1cc(N2C(=O)C(O)=C(C(=O)c3ccc(C)o3)C2c2cccs2)no1` (stereo not given), the inhibition is 12% (inactive) and the nuclei count is 103%.

Regarding `Cc1ccc(CNC(=O)C2CC(=O)OC23CCCC3)c(C)c1` (stereo not given), the nuclei count was determined as 102% and the inhibition is 8.3% (inactive).

As to `CCSc1nc2ccccc2n1CCC(=O)O`, the nuclei count worked out at 111% and the inhibition was -96.2% (inactive).

In the case of `COc1ccc(-c2nc(CS(=O)CC(=O)N3CCCC3)c(C)o2)cc1` (stereo not given), the inhibition was -51.5% (inactive) and the nuclei count came out at 100%.

In the case of `COc1ccc2c(c1)CCc1cc(C(=O)N3CCN(c4ccc(N5CCOCC5)nn4)CC3)sc1-2`, the nuclei count turned out to be 114% and the inhibition was -61.7% (inactive).

Take `COC(=O)c1ccc(Oc2nc(NC(C)C)nc(N(C)C)n2)cc1`: the nuclei count was 106% and the inhibition is -112% (inactive).

For `COc1ccc(N(CC(=O)N2CCCCC2)S(=O)(=O)c2ccccc2)c(OC)c1`, the inhibition is -218% (inactive) and the nuclei count is 132%.

Turning to `O=c1cc(CSc2nnnn2-c2ccccc2)nc2scc(-c3ccccc3)n12`, the inhibition is -101% (inactive) and the nuclei count was determined as 139%.

Take `O=C1CCCc2c1nn(-c1ccccc1)[n+]2[O-]`: the inhibition was -32.5% (inactive) and the nuclei count was 108%.

Consider `Nc1nc(Nc2ccc(Cl)cc2Cl)nc(C(F)(F)F)n1`, for which the nuclei count stood at 105% and the inhibition was -19.5% (inactive).

As for `Cn1c(=O)c2c(nc(NCc3ccco3)n2C/C=C/c2ccccc2)n(C)c1=O`, the nuclei count turned out to be 118% and the inhibition is -65.5% (inactive).

In the case of `Cn1c(=O)[nH]c(=O)c2c1nc(N1CCc3ccccc3C1)n2CCSc1nc2ccccc2s1`, the inhibition is -34.8% (inactive) and the nuclei count was determined as 118%.

Regarding `COC(=O)c1oc2ccc(Br)cc2c1NC(C)=O`, the nuclei count was found to be 112% and the inhibition was -28.5% (inactive).

Turning to `COc1cc(NC(=O)CC(C)C)ccc1NC(=O)c1ccco1`, the nuclei count amounted to 47.6% and the inhibition is 44.4% (inactive).

As for `CCOC(=O)N1CCC(NC(=O)C2CCC(Cn3c(=O)[nH]c4ccccc4c3=O)CC2)CC1` (stereo not given), the inhibition was -89.5% (inactive) and the nuclei count is 101%.

As for `Cc1cc(C(F)F)n2nc(C(=O)Nc3ccc(S(=O)(=O)N4CCCCCC4)cc3)nc2n1`, the nuclei count came to 96.2% and the inhibition was -59.4% (inactive).

For the compound `O=C(NCCN1CCOCC1)C1CCC(=O)N1Cc1ccccc1Cl` (stereo not given), the nuclei count stood at 87.7% and the inhibition is 6.7% (inactive).

The target in a further experiment is Voltage-gated potassium channel subunit beta-2 (Rattus norvegicus) (UniProt P62483). Put plainly: KvBeta enzyme negative modulators, primary screen, biochemical, NADPH fluorescence (AID 622;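 active = fluorescence slope higher than the sample average by over 3 SD, cut at about -0.22 in these data, passing the limit was not always enough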;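 note: slope of raw intensity against log time taken from 70 to 1610 s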). As to conditions: recombinant KvBeta, 4-cyanobenzaldehyde reduction, at 10 µM, stronger effect = higher value.
Chain of Voltage-gated potassium channel subunit beta-2 (Rattus norvegicus) (P62483 whole entry, looked up): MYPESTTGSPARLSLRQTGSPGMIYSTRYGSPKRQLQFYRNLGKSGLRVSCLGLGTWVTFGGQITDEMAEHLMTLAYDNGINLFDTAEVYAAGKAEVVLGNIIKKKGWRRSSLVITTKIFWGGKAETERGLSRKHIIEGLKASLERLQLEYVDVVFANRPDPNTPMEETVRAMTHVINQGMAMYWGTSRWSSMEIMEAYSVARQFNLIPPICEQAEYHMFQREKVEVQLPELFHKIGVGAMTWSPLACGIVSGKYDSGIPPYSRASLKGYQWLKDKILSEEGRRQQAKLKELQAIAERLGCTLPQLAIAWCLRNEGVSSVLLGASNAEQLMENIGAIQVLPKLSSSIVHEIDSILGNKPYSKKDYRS
Regarding `CCOC(=O)Cn1ncc(-c2ccccc2)c1N`, the fluorescence slope was -0.48 (inactive).

For the compound `O=C(NCC(c1cccnc1)N1CCN(c2ccc(F)cc2)CC1)OCc1ccccc1` (stereo not given), the fluorescence slope was -0.605 (inactive).

For `O=C(c1ccc(Cl)cc1)N1CCCOC1`, the fluorescence slope was -0.32 (inactive).

As for `Cc1ccc(S(=O)(=O)C2(C(=O)Nc3cccnc3)CC2)cc1`, the fluorescence slope was -0.573 (inactive).

As for `Cc1[nH]nc(N=CC2=C(O)CC(C)(C)CC2=O)c1-c1ccc(Cl)cc1`, the fluorescence slope was -0.402 (inactive).

With `CC(C)(C)c1ccc2c(c1)OCC(C(=O)O)O2` (stereo not given), the fluorescence slope was -0.547 (inactive).

In the case of `Cn1c(=O)[nH]c(=O)c2c1nc(NCCCn1ccnc1)n2Cc1ccccc1`, the fluorescence slope is -0.603 (inactive).

For the compound `CCOC(=O)C(NC(=O)CC)(Nc1ccc(S(=O)(=O)Nc2onc(C)c2C)cc1)C(F)(F)F` (stereo not given), the fluorescence slope is -0.61 (inactive).

For the compound `CCOc1ccc(S(=O)(=O)Nc2ccc(Cl)cn2)c(C)c1C`, the fluorescence slope was -0.475 (inactive).

Consider `O=C(OCC#CCSc1nnc(-c2ccncc2)o1)c1cccs1`, for which the fluorescence slope was -0.426 (inactive).

On to `O=P(O)(O)C(O)C(F)(F)C(F)(F)C(F)(F)C(F)F` (stereo not given), for which the fluorescence slope was -0.31 (inactive).

On to `COc1ccc(-c2nnc(SCC(=O)Nc3cc(C)on3)n2C)cc1OC`, for which the fluorescence slope was -0.473 (inactive).

For `Cc1c(C#N)c(N)c(C(=O)c2ccccc2)n1Cc1ccccc1`, the fluorescence slope is -0.512 (inactive).

Regarding `CCC(C)NCC(O)COCc1ccc(Cl)cc1` (stereo not given), the fluorescence slope is -0.484 (inactive).

As for `CC(=O)N1CCc2cc(S(=O)(=O)CCC(=O)Nc3cccc(F)c3)ccc21`, the fluorescence slope is -0.369 (inactive).

`O=c1c2[nH]c3cccc(Cl)c3c2ncn1CCN1CCCCC1`: the fluorescence slope was -0.618 (inactive).

Consider `O=C(Nc1cccc2ccccc12)c1ccc(Br)o1`, for which the fluorescence slope is -0.437 (inactive).

Regarding `CN(C)S(=O)(=O)c1ccc(C(=O)N2CCCC2c2nc3ccccc3s2)cc1` (stereo not given), the fluorescence slope is -0.524 (inactive).

As to `CSc1ccccc1NC(=O)C1CCCO1` (stereo not given), the fluorescence slope was -0.429 (inactive).

Turning to `C=CCn1c(=O)c2ccccc2n2c(SC(C)C(=O)Nc3nc(-c4ccccc4)cs3)nnc12` (stereo not given), the fluorescence slope was -0.483 (inactive).

In the case of `CC1Cc2ccccc2N1C(=O)CSc1nc2ccccc2n1CC(=O)N1CCOCC1` (stereo not given), the fluorescence slope was -0.523 (inactive).

On to `COc1ccccc1C(=O)NC(C)C(c1cccs1)N1CCN(C)CC1` (stereo not given), for which the fluorescence slope is -0.394 (inactive).

With `CCn1cc(C(=O)NCCCOC)c(=O)c2cc(S(=O)(=O)N(C)C)ccc21`, the fluorescence slope was -0.418 (inactive).

Turning to `Cc1cc(N2C(=O)C(O)=C(C(=O)c3ccc(C)o3)C2c2cccs2)no1` (stereo not given), the fluorescence slope was -0.42 (inactive).

Regarding `Cc1ccc(CNC(=O)C2CC(=O)OC23CCCC3)c(C)c1` (stereo not given), the fluorescence slope was -0.593 (inactive).

Turning to `CCSc1nc2ccccc2n1CCC(=O)O`, the fluorescence slope is -0.49 (inactive).

For the compound `COc1ccc(-c2nc(CS(=O)CC(=O)N3CCCC3)c(C)o2)cc1` (stereo not given), the fluorescence slope was -0.482 (inactive).

As to `COc1ccc2c(c1)CCc1cc(C(=O)N3CCN(c4ccc(N5CCOCC5)nn4)CC3)sc1-2`, the fluorescence slope was -0.499 (inactive).

With `COC(=O)c1ccc(Oc2nc(NC(C)C)nc(N(C)C)n2)cc1`, the fluorescence slope was -0.468 (inactive).

`COc1ccc(N(CC(=O)N2CCCCC2)S(=O)(=O)c2ccccc2)c(OC)c1`: the fluorescence slope was -0.278 (inactive).

For `O=c1cc(CSc2nnnn2-c2ccccc2)nc2scc(-c3ccccc3)n12`, the fluorescence slope is -0.415 (inactive).

With `O=C1CCCc2c1nn(-c1ccccc1)[n+]2[O-]`, the fluorescence slope was -0.426 (inactive).

As to `Nc1nc(Nc2ccc(Cl)cc2Cl)nc(C(F)(F)F)n1`, the fluorescence slope was -0.348 (inactive).

Take `Cn1c(=O)c2c(nc(NCc3ccco3)n2C/C=C/c2ccccc2)n(C)c1=O`: the fluorescence slope is -0.637 (inactive).

`Cn1c(=O)[nH]c(=O)c2c1nc(N1CCc3ccccc3C1)n2CCSc1nc2ccccc2s1`: the fluorescence slope is -0.502 (inactive).

Regarding `COC(=O)c1oc2ccc(Br)cc2c1NC(C)=O`, the fluorescence slope is -0.575 (inactive).

`COc1cc(NC(=O)CC(C)C)ccc1NC(=O)c1ccco1`: the fluorescence slope was -0.605 (inactive).

In the case of `CCOC(=O)N1CCC(NC(=O)C2CCC(Cn3c(=O)[nH]c4ccccc4c3=O)CC2)CC1` (stereo not given), the fluorescence slope is -0.546 (inactive).

`Cc1cc(C(F)F)n2nc(C(=O)Nc3ccc(S(=O)(=O)N4CCCCCC4)cc3)nc2n1`: the fluorescence slope is -0.566 (inactive).

In the case of `O=C(NCCN1CCOCC1)C1CCC(=O)N1Cc1ccccc1Cl` (stereo not given), the fluorescence slope is -0.512 (inactive).

One may read the inhibition as the relative decrease from the control value, in per cent.
